In publication PMC7862700, “An all-to-all approach to the identification of sequence-specific readers for epigenetic DNA modifications on cytosine” one finds binding signal data, which are given here for two sequences.

What all share (experiment): DAPPL (digital affinity profiling via proximity ligation, sequencing); 10 mM Tris-HCl pH 7.5, 50 mM NaCl, 1 mM DTT, 4% glycerol, room temperature, 30 min; GST-TFs on glutathione beads, 16-mer random dsDNA library, 0.1% formaldehyde crosslink after washing; high values mean tight binding
What all share (settings): protein: recombinant; tags: N-terminal GST; dsDNA, one strand shown

The target in one experiment is T1, FLI1 (Homo sapiens, UniProt Q01543 1-452).
T1 sequence: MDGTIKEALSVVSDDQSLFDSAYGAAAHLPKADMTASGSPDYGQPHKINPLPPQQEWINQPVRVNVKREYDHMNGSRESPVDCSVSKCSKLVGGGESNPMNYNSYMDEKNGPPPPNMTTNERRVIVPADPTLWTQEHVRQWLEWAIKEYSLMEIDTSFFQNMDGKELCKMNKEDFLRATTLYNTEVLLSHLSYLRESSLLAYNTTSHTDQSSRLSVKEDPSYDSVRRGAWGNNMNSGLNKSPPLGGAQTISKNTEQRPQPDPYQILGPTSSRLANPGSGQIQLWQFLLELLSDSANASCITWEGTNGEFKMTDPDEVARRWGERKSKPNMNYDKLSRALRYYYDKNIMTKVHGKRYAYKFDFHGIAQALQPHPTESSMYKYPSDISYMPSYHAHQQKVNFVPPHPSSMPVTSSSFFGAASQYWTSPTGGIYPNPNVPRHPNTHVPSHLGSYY
A digest of the protocol: (§1)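 Sequencing on an Illumina NextSeq500 followed washing, crosslinking with 0.1% formaldehyde, proximity ligation (BsaI/T4 ligase, 1 h, 37 °C) and PCR amplification of pools that had been incubated for 30 min at room temperature with 200 nmole of a random double-stranded 16-mer DNA library in Tris/NaCl/DTT/glycerol buffer. Each pool held DNA-barcoded human transcription factors, expressed in yeast as GST fusions and captured on glutathione beads, plus a tag-only sample. Binding signal is a hexamer's read frequency for a factor divided by its frequency in the tag-only sample.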

For the next experiment, the target named is T2, ELK1 (Homo sapiens, UniProt P19419 1-428).
T2 sequence: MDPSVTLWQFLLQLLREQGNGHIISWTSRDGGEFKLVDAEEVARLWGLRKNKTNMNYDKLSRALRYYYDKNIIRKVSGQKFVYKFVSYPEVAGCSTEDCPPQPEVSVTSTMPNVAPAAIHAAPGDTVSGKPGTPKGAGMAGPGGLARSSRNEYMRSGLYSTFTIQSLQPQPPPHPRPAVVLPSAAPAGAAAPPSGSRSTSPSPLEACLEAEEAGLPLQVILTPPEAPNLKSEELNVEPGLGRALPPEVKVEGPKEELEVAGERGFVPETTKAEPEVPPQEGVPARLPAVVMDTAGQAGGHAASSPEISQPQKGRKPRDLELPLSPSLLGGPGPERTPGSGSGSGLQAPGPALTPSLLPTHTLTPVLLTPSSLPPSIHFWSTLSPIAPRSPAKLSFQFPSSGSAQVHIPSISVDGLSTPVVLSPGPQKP
The gist of the method: as §1

For the next experiment, the target named is T3, GABPA (Homo sapiens, UniProt Q06546 1-454).
T3 sequence: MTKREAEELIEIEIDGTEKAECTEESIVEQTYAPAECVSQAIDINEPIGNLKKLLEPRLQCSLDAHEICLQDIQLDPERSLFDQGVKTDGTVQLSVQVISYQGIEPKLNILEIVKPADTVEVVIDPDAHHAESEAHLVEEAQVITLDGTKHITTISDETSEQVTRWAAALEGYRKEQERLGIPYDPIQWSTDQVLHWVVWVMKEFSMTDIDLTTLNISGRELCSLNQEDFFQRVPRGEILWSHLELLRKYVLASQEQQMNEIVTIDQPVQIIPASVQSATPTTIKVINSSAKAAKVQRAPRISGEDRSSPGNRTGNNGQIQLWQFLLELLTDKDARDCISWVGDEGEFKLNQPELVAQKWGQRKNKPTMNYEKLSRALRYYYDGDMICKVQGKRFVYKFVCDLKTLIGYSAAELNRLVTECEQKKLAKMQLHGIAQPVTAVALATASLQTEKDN
The gist of the method:
as §1

In the next experiment the target is T4, ERG (Homo sapiens, UniProt P11308 1-479).
T4 sequence: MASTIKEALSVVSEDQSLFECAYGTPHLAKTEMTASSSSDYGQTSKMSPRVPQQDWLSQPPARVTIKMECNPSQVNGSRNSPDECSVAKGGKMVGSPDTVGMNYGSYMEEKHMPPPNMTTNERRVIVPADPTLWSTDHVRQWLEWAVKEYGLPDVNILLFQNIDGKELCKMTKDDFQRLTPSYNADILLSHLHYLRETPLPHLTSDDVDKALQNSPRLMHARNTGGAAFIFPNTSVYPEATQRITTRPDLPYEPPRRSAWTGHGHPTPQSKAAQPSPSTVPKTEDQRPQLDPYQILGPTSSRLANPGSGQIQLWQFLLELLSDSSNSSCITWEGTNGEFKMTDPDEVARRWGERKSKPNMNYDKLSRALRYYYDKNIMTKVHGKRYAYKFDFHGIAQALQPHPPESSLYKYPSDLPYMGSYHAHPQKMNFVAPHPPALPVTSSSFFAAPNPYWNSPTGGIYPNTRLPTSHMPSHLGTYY
The gist of the method: as §1

The target of the next experiment is ELF1 (Homo sapiens, UniProt P32519 1-619). A digest of the protocol: as §1
ELF1, sequence (P32519 whole entry): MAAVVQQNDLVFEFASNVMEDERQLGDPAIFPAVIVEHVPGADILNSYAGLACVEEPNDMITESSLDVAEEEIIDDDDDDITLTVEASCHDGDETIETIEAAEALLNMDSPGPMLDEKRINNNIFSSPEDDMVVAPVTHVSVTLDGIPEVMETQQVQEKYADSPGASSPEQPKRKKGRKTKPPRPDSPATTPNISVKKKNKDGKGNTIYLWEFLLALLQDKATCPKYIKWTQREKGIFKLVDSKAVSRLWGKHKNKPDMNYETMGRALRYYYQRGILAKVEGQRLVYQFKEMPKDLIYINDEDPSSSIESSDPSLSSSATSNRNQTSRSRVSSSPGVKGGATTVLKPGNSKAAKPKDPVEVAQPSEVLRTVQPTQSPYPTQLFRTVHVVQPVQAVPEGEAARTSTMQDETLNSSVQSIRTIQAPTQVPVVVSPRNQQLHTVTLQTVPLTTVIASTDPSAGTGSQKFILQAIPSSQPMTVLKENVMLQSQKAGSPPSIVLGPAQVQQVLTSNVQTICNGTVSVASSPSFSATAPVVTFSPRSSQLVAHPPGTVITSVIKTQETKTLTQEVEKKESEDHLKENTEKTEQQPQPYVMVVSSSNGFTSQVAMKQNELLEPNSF
The next experiment addresses T5, EHF (Homo sapiens, UniProt Q9NZC4 1-300).
T5 sequence: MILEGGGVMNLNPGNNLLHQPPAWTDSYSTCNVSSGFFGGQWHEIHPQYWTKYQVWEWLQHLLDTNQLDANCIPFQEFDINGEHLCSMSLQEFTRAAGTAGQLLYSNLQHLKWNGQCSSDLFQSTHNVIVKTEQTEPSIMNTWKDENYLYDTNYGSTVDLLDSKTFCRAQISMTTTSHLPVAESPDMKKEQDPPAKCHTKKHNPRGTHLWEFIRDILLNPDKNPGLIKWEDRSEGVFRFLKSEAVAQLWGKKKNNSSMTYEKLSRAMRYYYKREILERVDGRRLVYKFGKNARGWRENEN
A digest of the protocol: as §1

A further experiment has as its target SPI1 (Homo sapiens, UniProt P17947 1-270). The gist of the method: as §1
A further experiment addresses SPIB (Homo sapiens, UniProt Q01892 1-262). The gist of the method: as §1
The next experiment deals with T6, ELK3 (Homo sapiens, UniProt P41970 1-407).
T6 sequence: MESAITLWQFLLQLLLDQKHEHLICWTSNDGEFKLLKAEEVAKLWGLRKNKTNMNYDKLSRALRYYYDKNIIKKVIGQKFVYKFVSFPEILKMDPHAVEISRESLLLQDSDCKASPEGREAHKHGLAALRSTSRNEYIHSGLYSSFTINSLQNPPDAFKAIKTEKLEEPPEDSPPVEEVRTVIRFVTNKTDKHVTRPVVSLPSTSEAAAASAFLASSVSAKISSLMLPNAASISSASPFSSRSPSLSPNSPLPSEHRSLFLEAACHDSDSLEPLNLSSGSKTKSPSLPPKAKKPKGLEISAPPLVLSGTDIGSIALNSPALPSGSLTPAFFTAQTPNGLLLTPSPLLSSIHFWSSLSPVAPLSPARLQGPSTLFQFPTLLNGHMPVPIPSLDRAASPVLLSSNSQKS
A digest of the protocol:
as §1

The target of another experiment is T7, FEV (Homo sapiens, UniProt Q99581 1-238).
T7 sequence: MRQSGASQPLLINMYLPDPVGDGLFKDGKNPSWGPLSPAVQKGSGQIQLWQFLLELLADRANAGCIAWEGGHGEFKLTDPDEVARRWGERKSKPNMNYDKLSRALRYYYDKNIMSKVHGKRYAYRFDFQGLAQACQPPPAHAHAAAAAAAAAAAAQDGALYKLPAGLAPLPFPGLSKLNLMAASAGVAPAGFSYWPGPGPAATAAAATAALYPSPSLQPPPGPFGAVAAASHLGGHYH
A digest of the protocol: as §1

For the next experiment, the target named is ETV5 (Homo sapiens, UniProt P41161 1-510). A digest of the protocol:
as §1

The next experiment deals with T8, SPIC (Homo sapiens, UniProt Q8N5J4 1-248).
T8 sequence: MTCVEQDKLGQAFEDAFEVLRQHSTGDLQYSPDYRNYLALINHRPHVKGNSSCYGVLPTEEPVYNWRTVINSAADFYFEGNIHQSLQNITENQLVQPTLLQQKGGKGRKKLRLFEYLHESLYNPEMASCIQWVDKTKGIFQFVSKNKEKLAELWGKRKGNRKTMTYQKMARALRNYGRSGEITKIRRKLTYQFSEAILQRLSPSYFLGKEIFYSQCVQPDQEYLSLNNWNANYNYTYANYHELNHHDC
The gist of the method: as §1

Another experiment concerns the target ELF4 (Homo sapiens, UniProt Q99607 1-663). A digest of the protocol: as §1
The next experiment deals with T9, ELK4 (Homo sapiens, UniProt P28324-2 1-405).
T9 sequence: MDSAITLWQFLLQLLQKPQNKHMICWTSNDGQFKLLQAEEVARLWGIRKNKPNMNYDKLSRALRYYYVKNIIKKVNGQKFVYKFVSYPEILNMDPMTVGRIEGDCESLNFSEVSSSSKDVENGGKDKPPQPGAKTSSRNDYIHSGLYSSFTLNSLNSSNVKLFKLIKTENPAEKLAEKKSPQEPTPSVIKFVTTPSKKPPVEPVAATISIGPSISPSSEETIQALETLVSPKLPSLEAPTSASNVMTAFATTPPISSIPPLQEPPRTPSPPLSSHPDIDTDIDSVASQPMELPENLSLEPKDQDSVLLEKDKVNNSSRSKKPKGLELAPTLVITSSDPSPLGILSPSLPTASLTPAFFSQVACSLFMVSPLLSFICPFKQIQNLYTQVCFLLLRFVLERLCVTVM
The gist of the method:
as §1

For another experiment, the target named is T10, ETV2 (Homo sapiens, UniProt O00321 1-342).
T10 sequence: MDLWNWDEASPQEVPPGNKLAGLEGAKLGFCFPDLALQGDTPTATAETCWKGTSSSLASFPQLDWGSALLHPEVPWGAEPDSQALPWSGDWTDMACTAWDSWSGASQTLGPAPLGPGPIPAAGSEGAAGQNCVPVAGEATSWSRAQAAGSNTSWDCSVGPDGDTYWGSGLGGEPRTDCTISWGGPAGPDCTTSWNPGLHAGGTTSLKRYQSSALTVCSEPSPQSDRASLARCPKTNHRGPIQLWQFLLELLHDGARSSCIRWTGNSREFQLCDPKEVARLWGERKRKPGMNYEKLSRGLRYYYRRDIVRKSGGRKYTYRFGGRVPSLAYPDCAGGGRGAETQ
A digest of the protocol:
as §1

For another experiment, the target named is T11, ELF3 (Homo sapiens, UniProt P78545 1-371).
T11 sequence: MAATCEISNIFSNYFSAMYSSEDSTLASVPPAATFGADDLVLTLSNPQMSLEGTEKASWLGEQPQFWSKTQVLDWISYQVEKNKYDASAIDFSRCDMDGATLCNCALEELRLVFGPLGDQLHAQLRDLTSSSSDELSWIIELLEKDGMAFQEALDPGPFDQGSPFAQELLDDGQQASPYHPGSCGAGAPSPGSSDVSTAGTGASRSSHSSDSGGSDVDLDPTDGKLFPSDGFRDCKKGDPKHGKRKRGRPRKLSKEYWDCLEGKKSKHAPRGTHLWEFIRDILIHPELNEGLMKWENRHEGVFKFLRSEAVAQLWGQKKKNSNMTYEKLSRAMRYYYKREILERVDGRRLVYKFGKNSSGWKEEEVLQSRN
A digest of the protocol:
as §1

Another experiment concerns the target ETV1 (Homo sapiens, UniProt P50549 1-477). The gist of the method: as §1

SPIB, sequence (Q01892 whole entry): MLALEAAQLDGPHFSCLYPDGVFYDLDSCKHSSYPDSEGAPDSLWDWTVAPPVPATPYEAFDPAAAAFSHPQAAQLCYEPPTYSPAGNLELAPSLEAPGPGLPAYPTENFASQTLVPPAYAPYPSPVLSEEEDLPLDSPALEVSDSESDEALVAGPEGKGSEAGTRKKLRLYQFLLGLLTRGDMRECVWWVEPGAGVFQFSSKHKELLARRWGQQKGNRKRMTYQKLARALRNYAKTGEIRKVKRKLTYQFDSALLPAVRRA
ETV5, sequence (P41161 whole entry): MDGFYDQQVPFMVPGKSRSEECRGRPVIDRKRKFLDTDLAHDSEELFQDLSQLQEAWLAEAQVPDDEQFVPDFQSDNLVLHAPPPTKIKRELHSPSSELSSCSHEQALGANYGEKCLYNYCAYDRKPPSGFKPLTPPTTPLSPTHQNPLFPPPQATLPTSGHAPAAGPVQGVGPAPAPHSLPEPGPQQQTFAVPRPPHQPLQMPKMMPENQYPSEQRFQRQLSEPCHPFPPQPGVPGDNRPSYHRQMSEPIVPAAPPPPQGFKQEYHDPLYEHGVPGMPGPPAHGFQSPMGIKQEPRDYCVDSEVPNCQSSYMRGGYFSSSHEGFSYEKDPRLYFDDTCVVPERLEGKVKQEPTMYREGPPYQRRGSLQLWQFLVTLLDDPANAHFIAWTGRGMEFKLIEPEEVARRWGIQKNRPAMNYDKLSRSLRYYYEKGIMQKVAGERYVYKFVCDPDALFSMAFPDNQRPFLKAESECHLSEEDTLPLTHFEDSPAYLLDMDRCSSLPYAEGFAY
ELF4, sequence (Q99607 whole entry): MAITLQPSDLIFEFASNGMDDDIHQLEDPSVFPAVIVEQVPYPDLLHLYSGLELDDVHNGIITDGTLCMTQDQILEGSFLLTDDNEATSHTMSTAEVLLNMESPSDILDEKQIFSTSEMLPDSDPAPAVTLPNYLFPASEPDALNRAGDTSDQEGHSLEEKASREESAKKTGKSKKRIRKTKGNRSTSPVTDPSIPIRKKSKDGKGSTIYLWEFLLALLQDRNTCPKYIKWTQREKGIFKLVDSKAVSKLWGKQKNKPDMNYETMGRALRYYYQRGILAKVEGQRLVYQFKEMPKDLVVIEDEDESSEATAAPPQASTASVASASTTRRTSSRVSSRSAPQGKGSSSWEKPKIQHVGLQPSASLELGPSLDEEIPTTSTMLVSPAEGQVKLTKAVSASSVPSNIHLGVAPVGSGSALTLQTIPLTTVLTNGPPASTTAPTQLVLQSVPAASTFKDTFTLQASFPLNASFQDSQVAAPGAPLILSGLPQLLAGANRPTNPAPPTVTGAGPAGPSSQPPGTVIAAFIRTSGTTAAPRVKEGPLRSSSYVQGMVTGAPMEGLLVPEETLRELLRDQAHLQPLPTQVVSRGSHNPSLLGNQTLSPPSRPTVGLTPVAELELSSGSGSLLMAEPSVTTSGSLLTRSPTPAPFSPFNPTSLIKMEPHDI
ETV1, sequence (P50549 whole entry): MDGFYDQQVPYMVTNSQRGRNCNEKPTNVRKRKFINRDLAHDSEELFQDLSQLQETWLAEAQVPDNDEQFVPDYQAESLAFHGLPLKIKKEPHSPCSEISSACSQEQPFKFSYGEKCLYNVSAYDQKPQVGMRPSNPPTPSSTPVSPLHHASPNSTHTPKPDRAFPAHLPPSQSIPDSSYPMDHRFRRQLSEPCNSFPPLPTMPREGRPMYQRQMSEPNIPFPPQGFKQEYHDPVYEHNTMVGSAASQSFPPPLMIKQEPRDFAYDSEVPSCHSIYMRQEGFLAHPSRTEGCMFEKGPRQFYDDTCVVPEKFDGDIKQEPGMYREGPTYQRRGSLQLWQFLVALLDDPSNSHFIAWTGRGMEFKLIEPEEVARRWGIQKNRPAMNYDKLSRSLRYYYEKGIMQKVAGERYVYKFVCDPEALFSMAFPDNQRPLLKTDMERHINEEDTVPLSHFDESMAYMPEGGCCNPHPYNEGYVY

With GCGGAA, the binding signal with FLI1 is 1.37 fold enrichment (6-mer frequency, TF over GST control); with ELK1, 1.33 fold enrichment (6-mer frequency, TF over GST control); with GABPA it was 1.29 fold enrichment (6-mer frequency, TF over GST control); in the experiment with ERG, 1.46 fold enrichment (6-mer frequency, TF over GST control); in the experiment with ELF1, 1.28 fold enrichment (6-mer frequency, TF over GST control); with EHF, 1.52 fold enrichment (6-mer frequency, TF over GST control). For the same sequence, the binding signal in the experiment with SPI1 is 2.18 fold enrichment (6-mer frequency, TF over GST control); with SPIB, 1.49 fold enrichment (6-mer frequency, TF over GST control); with ELK3 it was 1.37 fold enrichment (6-mer frequency, TF over GST control); with FEV, 1.34 fold enrichment (6-mer frequency, TF over GST control); with ETV5, 1.56 fold enrichment (6-mer frequency, TF over GST control); with SPIC, 1.5 fold enrichment (6-mer frequency, TF over GST control). Also, the binding signal with ELF4 was 1.21 fold enrichment (6-mer frequency, TF over GST control); with ELK4, 1.05 fold enrichment (6-mer frequency, TF over GST control); with ETV2, 1.34 fold enrichment (6-mer frequency, TF over GST control); in the experiment with ELF3, 1.53 fold enrichment (6-mer frequency, TF over GST control); with ETV1, 1.42 fold enrichment (6-mer frequency, TF over GST control).

In the case of TGCCAC, the binding signal with FLI1 is 1.21 fold enrichment (6-mer frequency, TF over GST control); with ELK1, 1.2 fold enrichment (6-mer frequency, TF over GST control); with GABPA, 1.14 fold enrichment (6-mer frequency, TF over GST control); in the experiment with ERG, 1.26 fold enrichment (6-mer frequency, TF over GST control); in the experiment with ELF1, 1.18 fold enrichment (6-mer frequency, TF over GST control); with EHF, 1.23 fold enrichment (6-mer frequency, TF over GST control). For the same sequence, the binding signal was 1.21 fold enrichment (6-mer frequency, TF over GST control) in the experiment with SPI1; 1.13 fold enrichment (6-mer frequency, TF over GST control) with SPIB; 1.23 fold enrichment (6-mer frequency, TF over GST control) with ELK3; 1.32 fold enrichment (6-mer frequency, TF over GST control) with FEV; 1.14 fold enrichment (6-mer frequency, TF over GST control) with ETV5; 1.19 fold enrichment (6-mer frequency, TF over GST control) in the experiment with SPIC. Besides, the binding signal was 1.26 fold enrichment (6-mer frequency, TF over GST control) with ELF4; 1.42 fold enrichment (6-mer frequency, TF over GST control) with ELK4; 1.14 fold enrichment (6-mer frequency, TF over GST control) in the experiment with ETV2; 1.44 fold enrichment (6-mer frequency, TF over GST control) in the experiment with ELF3; 1.26 fold enrichment (6-mer frequency, TF over GST control) in the experiment with ETV1.
